From PubChem
KB-V1 cytotox = qHTS assay for MDR1-selective chemotherapeutics: Primary screen using the drug-selected MDR subline cells KB-V1; AID 1347076, 2019; 400,000 tested, 3.4% active; KB-V1 MDR cells viability, CellTiter-Glo, 72 h; Potency, µM (highest dose often 46.1 µM), hits mostly cytotoxic; note: nearly all actives have a fitted effect of over 60% in size
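KB-V1, DMEM (no phenol red) + 10% FBS; cpd pin-transferred, titration series; 72 h, 37 degrees C; CellTiter-Glo, luminescence. Data normalized, curve-fit.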
SW480 rerep = A quantitative high throughput screen for small molecules that induce DNA re-replication in SW480 colon adenocarcinoma cells | Potency, µM (top dose mostly 46.1 µM), hits mostly activators | 340,000 tested, 1.8% active | SW480 DNA re-replication, Hoechst DNA content imaging, 48 h; note: nearly all actives have a fitted effect of over 55% in size
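Per well, 250 cells were exposed to pinned compound for 48 hr. Nuclear DNA was visualised with Hoechst (40 min, 37 C) and total object intensity recorded by fluorescence scanning.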
HT1080NT lethal = qHTS for induction of synthetic lethality in tumor cells producing 2HG: qHTS for the HT-1080-NT fibrosarcoma cell line | 360,000 tested, 1.6% active | HT-1080-NT fibrosarcoma viability, CellTiter-Glo ATP luminescence, 48 h | AID 686970, 2013 | Potency, µM (titrated, usually from 46.1 µM), usual class: cytotoxic;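 note: NT is the 2HG producing partner of a matched IDH1 knockdown line; nearly all actives have a fitted effect of over 55% in size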
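Read-out is CellTiter-Glo luminescence after 10 minutes at room temperature, following 48 hours' compound treatment of HT-1080-NT cells (750 cells/well, RPMI, 5% FBS, 37 degrees C).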
KB-3-1 cytotox = qHTS assay for MDR1-selective chemotherapeutics: Primary screen using the parental adenocarcinoma cell KB-3-1; KB-3-1 viability, CellTiter-Glo ATP luminescence, 72 h; Potency, µM (titrated, usually from 46.1 µM), hits mostly cytotoxic; 400,000 tested, 1.4% active; AID 1347075, 2019; note: nearly all actives have a fitted effect of over 60% in size
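Viability of parental KB-3-1 cells, measured by CellTiter-Glo luminescence, followed a 72 h incubation at 37 °C with pinned compounds in phenol-red-free DMEM containing 10% FBS.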
MCF10A rerep = A quantitative high throughput screen for small molecules that induce DNA re-replication in MCF 10a normal breast cells; MCF 10A DNA re-replication, Hoechst nuclear intensity, 48 h; Potency, µM (highest dose often 46.1 µM), most hits filed as activators; 350,000 tested, 2.9% active; AID 624296, 2012; note: nearly all actives have a fitted effect of over 50% in size
HT1080 IDH1KD tx = qHTS for induction of synthetic lethality in tumor cells producing 2HG: qHTS for the HT-1080-IDH1KD cell line; HT-1080 IDH1 knockdown viability, ATP luminescence, 48 h; Potency, µM (highest dose often 46.1 µM), most hits filed as cytotoxic; 360,000 tested, 2% active; AID 686971, 2013
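CellTiter-Glo luminescence after 48 h compound exposure at 37 degrees C of IDH1-knockdown HT-1080 cells in 5% FBS RPMI. %Activity scaled between DMSO wells and cell-free media wells, with curves fitted and assigned curve classes.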
Large screens that a line does not name were inactive. This is a sample that favours compounds with a hit; in the whole collection about 8% have one here. Calls come from the whole dose curve; as a rule, active = well fitted curve in the direction sought with a large enough effect; inconclusive = small, poorly fitted or top-dose-only effect, or another doubt; inactive = no such curve, though single readings can be large; an effect the other way counts as inactive or inconclusive.

CCSc1nnc(NC(=O)c2ccc(C)o2)s1	KB-V1 cytotox 18.4µM
COC(=O)c1c(NC(=O)COc2ccc(C(C)C)cc2)sc2c1CCCC2	none (no result: SW480 rerep, HT1080NT lethal, MCF10A rerep, HT1080 IDH1KD tx)
CCOc1ccccc1OCCCC(=O)N1CCN(S(=O)(=O)c2cccc(F)c2)CC1	KB-V1 cytotox 6.5µM, HT1080NT lethal inconclusive
COc1ccc(Nc2cc(C)nc3ccccc23)cc1	HT1080 IDH1KD tx 11µM
COc1ccc([N+](=O)[O-])cc1NC(=O)C(C)N1CCCC1 (configuration not stated)	none
CC1(C)CC(=O)C2=C(C1)NC1=C(C(=O)c3ccccc31)C2c1ccccc1 (configuration not stated)	KB-V1 cytotox 16µM, KB-3-1 cytotox inconclusive
O=c1[nH]c(=O)n(C2OC(CO)C(O)C2O)cc1F (configuration not stated)	KB-V1 cytotox 21µM, SW480 rerep 1µM, HT1080NT lethal 10µM, KB-3-1 cytotox 21µM, MCF10A rerep inconclusive, HT1080 IDH1KD tx 0.92µM
CC(c1ccco1)N(C(=O)c1cc(Cl)cc(Cl)c1)c1ccccn1 (configuration not stated)	KB-V1 cytotox inconclusive
CCCc1c(-c2ccc(Cl)cc2)ncn1Cc1cccc(-c2ccccc2)c1	KB-V1 cytotox inconclusive, HT1080NT lethal inconclusive, KB-3-1 cytotox 16µM, HT1080 IDH1KD tx inconclusive (no result: SW480 rerep, MCF10A rerep)
COc1cc(OC)c(S(=O)(=O)Nc2ccccc2NC(=O)CN2CCOCC2)cc1NC(C)=O	MCF10A rerep inconclusive
Cc1cc(C(=O)Nc2nc3c(s2)CCCC3)no1	KB-V1 cytotox 16.4µM
COc1cc2c(cc1OC)CN(CC(=O)Nc1ccc3c(c1)OC(F)(F)O3)CC2	KB-V1 cytotox 13µM
Cc1ccc(C)c(N2CCN(C(=O)c3csc4ccccc34)CC2)c1	KB-V1 cytotox inconclusive, KB-3-1 cytotox inconclusive, MCF10A rerep 16µM
COc1ccccc1C(=O)Nc1nnc(SCC(=O)Nc2ccc3c(c2)oc2ccccc23)s1	KB-V1 cytotox 18µM
Cc1cccc(NC(NC(=O)c2ccccc2[N+](=O)[O-])C(Cl)(Cl)Cl)c1 (configuration not stated)	KB-V1 cytotox 23.1µM
Cc1ccc(C(=O)N2CCN(c3ccc(C(F)(F)F)cn3)CC2)cc1	none
CCOc1ccc(NC(=O)CSc2nc3ccsc3c(=O)n2CCCCCC(=O)O)cc1	none (no result: SW480 rerep, MCF10A rerep)
CN1CCN(c2ccccc2NC(=O)Cc2ccc(Cl)cc2)CC1	KB-V1 cytotox inconclusive
CC(=O)Nc1ccc(S(=O)(=O)NCCSCc2ccc(Cl)cc2Cl)cc1	KB-V1 cytotox inconclusive, KB-3-1 cytotox inconclusive, MCF10A rerep 13µM, HT1080 IDH1KD tx inconclusive
CCCCN(CCCC)c1nc2ccccc2nc1NS(=O)(=O)c1ccc(NC(C)=O)cc1	SW480 rerep 20.6µM, MCF10A rerep 11.6µM
O=C(NNS(=O)(=O)c1ccccc1[N+](=O)[O-])c1cccc(Br)c1	KB-V1 cytotox inconclusive
CCOC(=O)C1=C(c2ccccc2)NC(=O)NC1c1cc(Cl)c(O)c(OC)c1 (configuration not stated)	none
COC(=O)C[C@H]1C[C@@H]2c3cc(NS(=O)(=O)c4cccc(OC)c4)ccc3O[C@@H]2[C@@H](CO)O1	none (no result: SW480 rerep, MCF10A rerep)
